Activity calls are given as the source filed them. How the source made its calls: active means hit-call score of the fitted dose curve at least 0.9, where 1 is the maximum; inactive means score below 0.9.
The molecules below were run on Cytochrome P450 2C19 (Homo sapiens) (UniProt P33261) (assay: LTEA_HepaRG_CYP2C19: Life Technologies and Expression Analysis (LTEA) Assay for CYP2C19 using HepaRG (AID 2283482)). Conditions: mRNA level, 48 h; actives raise or lower the signal.
Summary of the method: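 Endpoint: CYP2C19 mRNA change, bidirectional fit vs 0.5% DMSO. Cells: HepaRG, 48 h exposure, eight-point series topping at 100 uM. Quantitation: qRT-PCR normalized to ACTB, GAPDH, POLR2A.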

Cytochrome P450 2C19 (Homo sapiens), sequence (P33261 whole entry, looked up): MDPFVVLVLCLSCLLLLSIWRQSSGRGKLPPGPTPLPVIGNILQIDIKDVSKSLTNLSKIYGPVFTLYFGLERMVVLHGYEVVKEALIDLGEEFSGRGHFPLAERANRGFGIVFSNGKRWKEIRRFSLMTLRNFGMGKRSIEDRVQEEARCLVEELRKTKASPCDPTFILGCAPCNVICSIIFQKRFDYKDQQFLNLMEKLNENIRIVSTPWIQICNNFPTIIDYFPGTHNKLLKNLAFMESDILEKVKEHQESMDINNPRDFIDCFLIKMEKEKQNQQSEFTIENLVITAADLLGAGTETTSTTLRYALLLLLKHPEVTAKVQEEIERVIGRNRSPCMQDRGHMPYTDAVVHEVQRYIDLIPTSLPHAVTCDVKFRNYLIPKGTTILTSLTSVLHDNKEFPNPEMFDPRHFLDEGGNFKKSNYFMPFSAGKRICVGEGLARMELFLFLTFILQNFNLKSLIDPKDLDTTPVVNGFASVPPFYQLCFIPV

| SMILES | outcome | AC50 |
| --- | --- | --- |
| c1ccc2occc2c1 | inactive | – |
| NC(=Nc1ccccc1)Nc1ccccc1 | inactive | – |
| CCN(CC)CCOc1ccc(C(=C(Cl)c2ccccc2)c2ccccc2)cc1 | inactive | – |
| NCCOCCOCCN | inactive | – |
| Oc1ccccc1O | inactive | – |
| Cc1cc(SC2=C(O)C[C@@](CCc3ccc(N)cc3)(C(C)C)OC2=O)c(C(C)(C)C)cc1CO | – | 0.972 µM (active) |
| CCCCC(CC)CO (configuration not stated) | inactive | – |
| Nc1nc(Cl)nc2c1ncn2[C@H]1C[C@H](O)[C@@H](CO)O1 | – | 2.05 µM (active) |
| O=C(O)CC(O)(CC(=O)O)C(=O)O | inactive | – |
| O=C(NS(=O)(=O)/C=C/c1cccs1)c1ccc(F)cc1Br | – | 13 µM (active) |
| CC(COCC(C)OC(=O)c1ccccc1)OC(=O)c1ccccc1 (configuration not stated) | inactive | – |
| Cc1cn([C@H]2C=C[C@@H](CO)O2)c(=O)[nH]c1=O | inactive | – |
| C#CC(O)C(CC)CCCC (configuration not stated) | inactive | – |
| CSc1ccc(Oc2ccc(S(N)(=O)=O)cc2CN(C)C)cc1C | inactive | – |
| CCCCOC(=O)CCCCC(=O)OCCCC | inactive | – |
| N[C@@H](Cc1c[nH]c2ccccc12)C(=O)O | inactive | – |
| CCCCC(CC)COP(=O)(OCC(CC)CCCC)OCC(CC)CCCC (configuration not stated) | – | 7.79 µM (active) |
| CC(N)=O | inactive | – |
| O=C1CCCCC1 | inactive | – |
| O=NO | inactive | – |
| Cc1cc(Cc2ccc(N)c(C)c2)ccc1N | – | 11.5 µM (active) |
| CCCCCCCCCCCCCCOS(=O)(=O)O | inactive | – |
| Nc1nc(=S)c2[nH]cnc2[nH]1 | – | 9.48 µM (active) |
| COc1ccc(OC(F)(F)F)cc1CN[C@H]1CCCN[C@H]1c1ccccc1 | – | 2.8 µM (active) |
| CC(=O)S[C@H](C(=O)N[C@H]1Cc2ccccc2[C@H]2CCC[C@@H](C(=O)O)N2C1=O)C(C)C | inactive | – |
| CC(=O)OCC(COC(C)=O)OC(C)=O | inactive | – |
| O=C1O[C@H]([C@H](O)CO)C(O)=C1O | inactive | – |
| CC(=O)OC1CC(C)OC(C)O1 (configuration not stated) | inactive | – |

Each molecule was assayed on CYP2C8 (gene 1558) (assay: LTEA_HepaRG_CYP2C8: Life Technologies and Expression Analysis (LTEA) Assay for CYP2C8 using HepaRG (AID 2283483)). Conditions: mRNA level, 48 h; actives raise or lower the signal.
Summary of the method: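 CYP2C8 mRNA induction or loss, by qRT-PCR normalized to ACTB/GAPDH/POLR2A, is read in HepaRG cells after 48 h treatment. Concentrations run from 100 uM down in half-log dilutions, with 0.5% DMSO as vehicle and baseline.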

| SMILES | outcome | AC50 |
| --- | --- | --- |
| CN(C)CCCN1c2ccccc2Sc2ccc(Cl)cc21 | inactive | – |
| c1ccc2occc2c1 | inactive | – |
| NC(=Nc1ccccc1)Nc1ccccc1 | inactive | – |
| CCN(CC)CCOc1ccc(C(=C(Cl)c2ccccc2)c2ccccc2)cc1 | inactive | – |
| NCCOCCOCCN | inactive | – |
| Oc1ccccc1O | inactive | – |
| CCc1nc(N)nc(N)c1-c1ccc(Cl)cc1 | – | 79.6 µM (active) |
| Cc1cc(SC2=C(O)C[C@@](CCc3ccc(N)cc3)(C(C)C)OC2=O)c(C(C)(C)C)cc1CO | – | 3.03 µM (active) |
| CCCCC(CC)CO (configuration not stated) | inactive | – |
| Nc1nc(Cl)nc2c1ncn2[C@H]1C[C@H](O)[C@@H](CO)O1 | – | 1 µM (active) |
| O=C(O)CC(O)(CC(=O)O)C(=O)O | inactive | – |
| O=C(NS(=O)(=O)/C=C/c1cccs1)c1ccc(F)cc1Br | inactive | – |
| CC(COCC(C)OC(=O)c1ccccc1)OC(=O)c1ccccc1 (configuration not stated) | inactive | – |
| Cc1cn([C@H]2C=C[C@@H](CO)O2)c(=O)[nH]c1=O | inactive | – |
| C#CC(O)C(CC)CCCC (configuration not stated) | inactive | – |
| CSc1ccc(Oc2ccc(S(N)(=O)=O)cc2CN(C)C)cc1C | inactive | – |
| CCCCOC(=O)CCCCC(=O)OCCCC | inactive | – |
| N[C@@H](Cc1c[nH]c2ccccc12)C(=O)O | inactive | – |
| CCCCC(CC)COP(=O)(OCC(CC)CCCC)OCC(CC)CCCC (configuration not stated) | inactive | – |
| CC(N)=O | inactive | – |
| O=NO | inactive | – |
| Cc1cc(Cc2ccc(N)c(C)c2)ccc1N | inactive | – |
| CCCCCCCCCCCCCCOS(=O)(=O)O | – | 12.6 µM (active) |
| Nc1nc(=S)c2[nH]cnc2[nH]1 | – | 32.2 µM (active) |
| COc1ccc(OC(F)(F)F)cc1CN[C@H]1CCCN[C@H]1c1ccccc1 | inactive | – |
| CC(=O)S[C@H](C(=O)N[C@H]1Cc2ccccc2[C@H]2CCC[C@@H](C(=O)O)N2C1=O)C(C)C | inactive | – |
| CC(=O)OCC(COC(C)=O)OC(C)=O | inactive | – |
| O=C1O[C@H]([C@H](O)CO)C(O)=C1O | inactive | – |
| CC(=O)OC1CC(C)OC(C)O1 (configuration not stated) | inactive | – |

The molecules below were run on CYP2C9 (gene 1559) (assay: LTEA_HepaRG_CYP2C9: Life Technologies and Expression Analysis (LTEA) Assay for CYP2C9 using HepaRG (AID 2283484)). Conditions: mRNA level, 48 h; actives raise or lower the signal.
Summary of the method: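 Cells plated 48 h, switched to serum-free induction medium, then treated in duplicate for 48 h at eight concentrations (max 100 uM, 0.5% DMSO). RNA then analysed by qRT-PCR for CYP2C9; curves fitted in both directions relative to DMSO.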

| SMILES | outcome | AC50 |
| --- | --- | --- |
| CN(C)CCCN1c2ccccc2Sc2ccc(Cl)cc21 | inactive | – |
| c1ccc2occc2c1 | inactive | – |
| NC(=Nc1ccccc1)Nc1ccccc1 | inactive | – |
| CCN(CC)CCOc1ccc(C(=C(Cl)c2ccccc2)c2ccccc2)cc1 | – | 80.9 µM (active) |
| NCCOCCOCCN | inactive | – |
| Oc1ccccc1O | inactive | – |
| CCc1nc(N)nc(N)c1-c1ccc(Cl)cc1 | – | 44.5 µM (active) |
| Cc1cc(SC2=C(O)C[C@@](CCc3ccc(N)cc3)(C(C)C)OC2=O)c(C(C)(C)C)cc1CO | inactive | – |
| CCCCC(CC)CO (configuration not stated) | inactive | – |
| Nc1nc(Cl)nc2c1ncn2[C@H]1C[C@H](O)[C@@H](CO)O1 | – | 1.07 µM (active) |
| O=C(O)CC(O)(CC(=O)O)C(=O)O | inactive | – |
| O=C(NS(=O)(=O)/C=C/c1cccs1)c1ccc(F)cc1Br | inactive | – |
| CC(COCC(C)OC(=O)c1ccccc1)OC(=O)c1ccccc1 (configuration not stated) | inactive | – |
| Cc1cn([C@H]2C=C[C@@H](CO)O2)c(=O)[nH]c1=O | inactive | – |
| C#CC(O)C(CC)CCCC (configuration not stated) | inactive | – |
| CSc1ccc(Oc2ccc(S(N)(=O)=O)cc2CN(C)C)cc1C | inactive | – |
| CCCCOC(=O)CCCCC(=O)OCCCC | inactive | – |
| N[C@@H](Cc1c[nH]c2ccccc12)C(=O)O | inactive | – |
| CCCCC(CC)COP(=O)(OCC(CC)CCCC)OCC(CC)CCCC (configuration not stated) | inactive | – |
| CC(N)=O | inactive | – |
| O=C1CCCCC1 | inactive | – |
| O=NO | inactive | – |
| Cc1cc(Cc2ccc(N)c(C)c2)ccc1N | inactive | – |
| CCCCCCCCCCCCCCOS(=O)(=O)O | – | 64.4 µM (active) |
| Nc1nc(=S)c2[nH]cnc2[nH]1 | – | 7.91 µM (active) |
| COc1ccc(OC(F)(F)F)cc1CN[C@H]1CCCN[C@H]1c1ccccc1 | – | 83.7 µM (active) |
| CC(=O)S[C@H](C(=O)N[C@H]1Cc2ccccc2[C@H]2CCC[C@@H](C(=O)O)N2C1=O)C(C)C | inactive | – |
| CC(=O)OCC(COC(C)=O)OC(C)=O | inactive | – |
| O=C1O[C@H]([C@H](O)CO)C(O)=C1O | inactive | – |
| CC(=O)OC1CC(C)OC(C)O1 (configuration not stated) | inactive | – |
